From PubChem BioAssay (NCI)
About 83,000 compounds went through this panel and 20% of them were active in at least one assay; those are over-represented in the sample as a whole.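 Cell lines were cultured in 96-well plates, exposed to a single compound concentration, and assessed for percent growth 48 hours later.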 Calls of active or inactive are those of the source. The calls were made as follows: active = growth percent below 10; inactive = the rest.

test system: UO-31 renal; assay: NCI-60 one-dose screen, 48 h (100 = growth as untreated, 0 = no growth, -100 = all killed); settings: 10 µM unless noted

| Structure (SMILES) | growth |
| --- | --- |
| COC(=O)[C@]12CC[C@@H](C)[C@H](C)[C@@H]1C1=CC[C@@H]3[C@@]4(C)C[C@@H](OC(C)=O)[C@H](O)[C@@](C)(COC(C)=O)[C@@H]4[C@H](O)C[C@@]3(C)[C@]1(C)CC2 | -81.6% (active) |
| N#Cc1c(-c2ccco2)nc2c(c(-c3ccccc3)nn2-c2ccccc2)c1-c1ccc(O)cc1 | 92% (inactive) |
| CC(=O)c1c(C)[nH]c(-c2nc3ccc(N4CCN(C)CC4)cc3[nH]2)c1-c1ccc2c(c1)OCCO2 | 9.19% (active) |
| COc1ccc(C(=O)c2ccc(C)cc2)c(OC)c1OC | 72.6% (inactive) |
| C[C@H]1OC(=O)/C=C/[C@@H](O)[C@@H](O)CCCCCCCC[C@@H]1O | 82.6% (inactive) |
| COc1ccccc1-n1cnc(N)c1C(=O)c1cc(OC)c(OC)c(OC)c1 | 55.2% (inactive) |
| COc1ccc(/C=C(\C#N)c2cc3ccccc3n2S(C)(=O)=O)cc1 | 56.2% (inactive) |
| Cc1cccc2c1NC(=O)[C@@]21[C@H](C(=O)c2ccccc2)[C@]2(C(=O)Nc3ccccc32)[C@H]2CCCN21 | 30.5% [100 µM] (inactive) |
| N=c1ccc2nc3c(cc(N)c4ccccc43)oc-2c1 | -78.7% (active) |
| COc1cccc(-c2nn(-c3ccccc3)cc2-c2ccnc(NCCCNS(=O)(=O)c3ccc(Br)cc3)c2)c1 | 21.6% (inactive) |
| Cc1ccc(-c2nn(Cc3cn(-c4cc(C)nc5ccccc45)nn3)c3ncnc(N)c23)cc1 | 17.6% (inactive) |
| COc1ccc2c(c1)c1nc3cc(C)c(C)cc3nc1n2CCN(C)C | -24.1% (active) |
| CC(=O)n1c(/C(C#N)=C/c2ccc(N(C)C)cc2)cc2ccccc21 | 52.6% (inactive) |
| C[C@H]1[C@H]2C3=CC[C@@H]4[C@@]5(C)C/C(=C/c6ccco6)C(=O)C(C)(C)[C@@H]5CC[C@@]4(C)[C@]3(C)CC[C@@]2(C(=O)N2CCOCC2)CC[C@@H]1C | 49% (inactive) |
| Fc1ccc(Nc2ccc3c(OCCCN4CCOCC4)cccc3n2)cc1F | 63.8% (inactive) |
| COc1cccc(-c2nn(-c3ccccc3)cc2-c2ccnc(NCCNS(=O)(=O)c3ccc(C(F)(F)F)cc3)c2)c1 | 11.7% (inactive) |
| Cn1cnc2c1c(=O)n(CCC(=O)Nc1ccc(F)cc1)c(=O)n2C | 92.7% (inactive) |
| COCCNC1=C(Cl)C(=O)c2ccccc2C1=O | 115% (inactive) |
| CCCCn1c(-c2ccc(O)cc2)cn2c3c(=O)[nH]c(=O)n(C)c3nc12 | 70.2% (inactive) |
| Cc1ccc(N(CC(=O)Nc2ccc(S(=O)(=O)NC3CCN(C)CC3)cc2)S(=O)(=O)c2ccc(Cl)cc2)cc1 | 83.3% (inactive) |

| Structure (SMILES) | growth |
| --- | --- |
| CC(=O)OC[C@]12CC[C@@H](/C(C)=N/O)[C@@H]1[C@H]1CC[C@@H]3[C@@]4(C)CCCNC(C)(C)[C@@H]4CC[C@@]3(C)[C@]1(C)CC2 | 61.2% (inactive) |
| Clc1ccc(Cn2cc(-c3nc4ccc(Br)nc4n3Cc3ccc(Cl)cc3)c3cccnc32)cc1 | 51.7% (inactive) |
| CN1CCN(CCOc2ccc(-c3cnc4c(-c5cccc(F)c5)cnn4c3)cc2)CC1 | 39.2% (inactive) |
| CN1CCN(c2nc(-c3csc(-c4cccs4)n3)cc3ccccc23)CC1 | 59.8% (inactive) |
| CCN(CC)CCCCCCNc1ccnc2cc(Cl)ccc12 | 86.1% (inactive) |
| CCCCCCCC(=O)SCC/C=C/[C@@H]1CC(=O)NCc2cccc(n2)CN(Cc2ccc(Cl)cc2)CC(=O)N[C@@H](C(C)C)C(=O)O1 | -5.27% (active) |
| c1cc(N2CCCC2)c2nc(-c3[nH]ncc3Nc3ncnc4[nH]ccc34)[nH]c2c1 | -20.3% (active) |
| COc1ccc(C2=NN(c3nc(-c4ccc(OC)cc4)c(C#N)c(=O)n3C)C(=O)CC2)cc1 | 85.9% (inactive) |
| Cc1ccc(S(=O)(=O)Nc2ccc(-c3cc(-c4cccc(F)c4)c(C#N)c(N)n3)cc2)cc1 | -88.2% (active) |
| CC(C)(C)c1ccc(OCCCCCCCN2CCNCC2)cc1 | 33.3% (inactive) |
| COC(=O)CNc1nc(N(C)O)nc(N(C)O)n1 | 35.6% (inactive) |
| COc1cc2ncnc(Nc3ccc(Oc4ccnc(C)c4)c(C)c3)c2cc1NC(=O)CC1CCSS1 (centres undefined) | -23.7% (active) |
| C=C(C)[C@@H]1CC[C@]2(C)[C@H](CC[C@@H]3[C@H]4[C@H]5OC[C@@]4(CCC5(C)C)CC[C@]32C)[C@@]1(C)CCCN | 63.8% (inactive) |
| c1ccc(-c2nc(Nc3ccc(-c4nc5ccccc5[nH]4)cc3)nc(N3CCOCC3)n2)cc1 | -60.6% (active) |
| CCOC(=O)C1OC1(c1ccccc1)c1ccccc1 (centres undefined) | 88.1% (inactive) |
| CCN1CCN(C(=O)[C@@]2(C)CC[C@]3(C)CC[C@]4(C)C(=CC(=O)[C@@H]5[C@@]6(C)CC[C@H](OCCC#N)C(C)(C)[C@@H]6CC[C@]54C)[C@@H]3C2)CC1 | 69.8% (inactive) |
| O=S(=O)(NCCNc1cc(-c2cn(-c3ccccc3)nc2-c2cccc(O)c2)ccn1)c1cccc(F)c1 | 23.5% (inactive) |
| N#CC1=C(N)Oc2ccc3ccccc3c2C1c1ccccc1 (centres undefined) | 44.9% (inactive) |
| COc1ccc(-c2cc(=O)oc3ccc(Cl)cc23)cc1F | 48.4% (inactive) |
